We go through 97 molecules from publication PMC4336329 (PLoS ONE, 2015).

In all, about 310,000 compounds went through this assay and about 14,000 (4.5%) showed an effect of 50% or more. Effects have a minus sign here. For the sample, strong results were picked, then their nearest neighbours and some compounds at random.
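Note: peak tail current of the secondary pulse compared with the same well before compound.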

For this assay, the target named is human ether-à-go-go-related gene (hERG) potassium channel (human, UniProt Q12809). Briefly: primary screen, population patch clamp on CHO cells stably expressing hERG; higher = less effect of the substance.
Chain of human ether-à-go-go-related gene (hERG) potassium channel (Q12809 whole entry, looked up): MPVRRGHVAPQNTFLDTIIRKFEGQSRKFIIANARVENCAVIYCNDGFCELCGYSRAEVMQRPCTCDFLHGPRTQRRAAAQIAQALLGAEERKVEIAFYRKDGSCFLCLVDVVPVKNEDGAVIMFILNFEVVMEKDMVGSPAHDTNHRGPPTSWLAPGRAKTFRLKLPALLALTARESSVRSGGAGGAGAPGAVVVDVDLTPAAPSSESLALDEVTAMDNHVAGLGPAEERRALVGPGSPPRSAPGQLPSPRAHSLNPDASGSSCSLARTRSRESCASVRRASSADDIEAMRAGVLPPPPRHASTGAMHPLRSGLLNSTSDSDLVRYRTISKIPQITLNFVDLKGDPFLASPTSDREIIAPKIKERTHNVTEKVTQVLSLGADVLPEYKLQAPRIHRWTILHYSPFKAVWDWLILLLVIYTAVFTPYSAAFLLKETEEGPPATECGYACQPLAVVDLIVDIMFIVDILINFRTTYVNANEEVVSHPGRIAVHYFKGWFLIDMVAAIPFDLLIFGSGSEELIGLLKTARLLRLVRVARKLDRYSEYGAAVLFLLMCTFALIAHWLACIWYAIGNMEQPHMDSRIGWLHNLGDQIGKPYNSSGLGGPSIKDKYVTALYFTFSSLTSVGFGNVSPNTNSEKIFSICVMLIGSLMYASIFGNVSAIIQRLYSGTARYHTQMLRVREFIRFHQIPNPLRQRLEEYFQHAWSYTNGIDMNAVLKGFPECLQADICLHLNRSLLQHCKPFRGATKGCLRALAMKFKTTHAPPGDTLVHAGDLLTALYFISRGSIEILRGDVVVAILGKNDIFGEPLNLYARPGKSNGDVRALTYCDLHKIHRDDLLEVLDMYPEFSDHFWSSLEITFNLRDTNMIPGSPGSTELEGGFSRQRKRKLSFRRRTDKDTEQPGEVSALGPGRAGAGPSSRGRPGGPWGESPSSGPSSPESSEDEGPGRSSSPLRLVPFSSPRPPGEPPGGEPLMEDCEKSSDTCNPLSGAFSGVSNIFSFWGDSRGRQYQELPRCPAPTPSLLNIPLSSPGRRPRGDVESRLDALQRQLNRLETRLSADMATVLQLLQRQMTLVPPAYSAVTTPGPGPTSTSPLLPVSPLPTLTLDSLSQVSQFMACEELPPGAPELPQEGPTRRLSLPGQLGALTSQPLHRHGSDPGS
`CCOc1ccccc1NC(=O)C(OC(=O)C1CC1)c1ccccc1` (stereo not shown): the “hERG current change (%, negative = inhibition) at 10uM” value is -10.3%.
With `O=C(O)/C=C\C(=O)O.OCCN1CCN(CC/C=C2/c3ccccc3CSc3ccccc32)CC1`, the “hERG current change (%, negative = inhibition) at 10uM” value was -12.2%.
As for `COc1ccccc1CN(C)C(=O)C(c1ccccc1)c1ccccc1`, the “hERG current change (%, negative = inhibition) at 10uM” value is given as -2.32%.
Then `O=C(N[C@@H](Cc1ccccc1)C(=O)NC1CCCCC1)c1ccco1`, with 6%; and `O=C(NCCN1CCOCC1)c1ccc2c(c1)N(Cc1ccc(F)cc1)C(=O)CS2`, with 0.414%; and `COc1ccc(/C=C(/NC(=O)c2ccc(Br)cc2)C(=O)N2CCOCC2)cc1`, with 5.5%.
Under `OC(CN1CCN(Cc2ccccc2)CC1)Cn1c2ccccc2c2ccccc21` (stereo not shown) stands -67.7%.
Under `Cc1cc(C)nc(-n2nc(C)cc2NC(=O)CNC2CCCCC2)n1` stands -52.4%; under `CCOC(=O)C1CCCN(CC(O)COc2ccccc2C(C)=O)C1.Cl` (stereo not shown), -46.2%; under `O=C1CC(C(=O)N2CCc3ccccc32)CN1c1ccccc1` (stereo not shown), -6.98%.
With `C=CCn1c(SCc2c(C(=O)OC)sc(N)c2C(=O)OC)nnc1-c1ccc(Cl)cc1`, the “hERG current change (%, negative = inhibition) at 10uM” value is listed as -58.1%.
`Cc1noc(C)c1COC(=O)C1COc2ccccc2O1` (stereo not shown): the “hERG current change (%, negative = inhibition) at 10uM” value is listed as 15.2%.
Under `COc1ccc(C(=O)Nc2ccccc2N2CCOCC2)cc1S(=O)(=O)N1CCOCC1` stands -17.8%; under `COc1ccc(C2(CNS(=O)(=O)c3ccc(C)cc3)CCOCC2)cc1`, 15.4%.
Under `O=C(NCCc1c[nH]c2ccccc12)/C(=C/c1ccco1)NC(=O)c1ccco1` stands -42.5%; under `CCOC(=O)C1(C)NC(c2ccco2)C2C(=O)N(C)C(=O)C21` (stereo not shown), 13.6%; under `Cc1cc(N2CCCC2)nc2c(C)cccc12`, -21.6%.
Then `Cc1ccc(S(=O)(=O)N(C)C)cc1NC(=O)CSc1ncn[nH]1`, with 3.1%.
As for `Cc1cccc(C(=O)O/N=C(\N)Cc2ccc([N+](=O)[O-])cc2)c1`, the “hERG current change (%, negative = inhibition) at 10uM” value is given as -64.3%.
Take `O=C1CCN(Cc2ccccc2)CCN1[C@H](CSc1ccccc1)c1ccccc1`: the “hERG current change (%, negative = inhibition) at 10uM” value is recorded as -44.7%.
Then `COCCN(CCOC)CC(O)COC(c1ccccc1)c1ccccc1` (stereo not shown), with -35.9%; and `O=S(=O)(NC1CCCCC1)c1cccc(-c2nnc(-c3ccccc3)o2)c1`, with -36.4%; and `CNC(=O)COC(=O)c1cc(NC(=O)c2ccco2)c(OC)c(OC)c1`, with 2.4%.
With `COc1ccccc1CN(C)C(=O)c1ccccc1Sc1ccccc1C#N`, the “hERG current change (%, negative = inhibition) at 10uM” value is reported as -25%.
Under `CC1CCN(c2ccc3nnc(CCC(=O)NC(C)C)n3n2)CC1` stands 2.67%; under `COC(=O)CNC(=O)CSc1nnc(-c2ccc(OC)cc2)n1CC(C)C`, 4.97%.
Then `CC(OC(=O)c1ccc(O)cc1)C(=O)Nc1nc(-c2ccccc2)cs1` (stereo not shown), with -17.8%.
Then `CCOC(=O)c1c(NC(=O)CSc2nnc(C)s2)sc2c1CCC(C)C2` (stereo not shown), with 21.5%; and `O=C(Nc1ccc2c(c1)CCC2)Nc1ccccc1F`, with -61.6%.
With `COc1ccc(NC(=S)N(CCN2CCCCC2)Cc2ccco2)cc1`, the “hERG current change (%, negative = inhibition) at 10uM” value is -57.5%.
Then `COc1ccc(CCN(C)Cc2ccc(OC)c(OCc3ccccc3)c2)cc1OC`, with -81.6%.
Under `CCN(CC)C(=O)CN(C#N)c1nc(C)cc(C)n1` stands 19.4%.
Under `Cc1ccsc1C(=O)c1sccc1C` stands -3.08%.
Take `CC(C)C(=O)Nc1ccc(NC(=O)c2ccc([N+](=O)[O-])cc2Cl)cc1`: the “hERG current change (%, negative = inhibition) at 10uM” value is 5.02%.
Turning to `Cc1ccc(NS(=O)(=O)c2ccc(Cl)c(C(=O)Nc3ccccc3-c3nc4ccccc4[nH]3)c2)cc1C`, the “hERG current change (%, negative = inhibition) at 10uM” value is recorded as 17.2%.
Take `CCCCNC(=S)NC(=O)c1ccc(Cl)cc1Cl`: the “hERG current change (%, negative = inhibition) at 10uM” value was 22.7%.
Then `CCn1cc(CN2CCC(C(=O)Nc3ccc(Oc4ccccc4)nc3)CC2)cn1`, with -30.3%; and `COc1ccc(CN2CCN(Cc3ccccc3)C(CCO)C2)cc1OC` (stereo not shown), with -30.7%.
Under `O=C(c1cc(C(=O)N2CCN(c3ccc(F)cc3)CC2)cc([N+](=O)[O-])c1)N1CCN(c2ccc(F)cc2)CC1` stands -26.2%; under `CN(C)c1oc(/C=C/c2ccccc2)nc1C#N`, 8.93%.
Then `Cl.Fc1ccccc1COc1ccc(Br)cc1CNCc1ccncc1`, with -70.2%; and `CCOc1ccc(CN(C)CC(=O)NNC(=O)c2ccc(Cl)cc2)cc1OC`, with -60.3%; and `O=C(N/N=C/c1ccc(O)c([N+](=O)[O-])c1)C1CC1(c1ccccc1)c1ccccc1` (stereo not shown), with -50.7%.
Take `COc1ccc(C2CC(c3ccccc3)=NN2C(=O)CN2CCN(Cc3ccccc3)CC2)cc1` (stereo not shown): the “hERG current change (%, negative = inhibition) at 10uM” value is listed as -31.2%.
On to `CC1(c2ccc3c(c2)OCCCO3)NC(=O)N(CC(=O)NCCc2ccccc2)C1=O` (stereo not shown), for which the “hERG current change (%, negative = inhibition) at 10uM” value is -7.38%.
In the case of `O=C(Nc1cccc(Cl)c1)Nc1ccccc1NS(=O)(=O)c1cccs1`, the “hERG current change (%, negative = inhibition) at 10uM” value stood at 24%.
Under `NC(=S)NC1CC2CC1C1C=CCC21` (stereo not shown) stands 6.66%.
Under `COc1ccccc1C(=O)NNC(=O)c1ccc(C)cc1` stands 9.24%.
Regarding `CN(c1ccccc1C(=O)Nc1cccc([N+](=O)[O-])c1)S(=O)(=O)c1ccccc1`, the “hERG current change (%, negative = inhibition) at 10uM” value is -63.2%.
Then `Cc1ccc2nc(NC(=O)c3ccc(Br)o3)sc2c1`, with 20.6%; and `Fc1ccc2nc(Nc3nc4c(s3)CCCC4)sc2c1`, with 3.62%; and `O=C(CCCn1c(=O)[nH]c2cc(Cl)ccc2c1=O)NCCCN1CCN(c2ccc(F)cc2)CC1`, with -64.9%.
Then `COc1ccccc1N1CCN(C(=O)C(C)N(c2ccccc2)S(C)(=O)=O)CC1` (stereo not shown), with 5.64%; and `CCCCN(C(=O)CCC(=O)Nc1cc(C)on1)C(C(=O)NC(C)(C)CC)c1cccc(OC)c1OC` (stereo not shown), with 1.4%.
Under `CN(C(=O)COC(=O)c1ccc2c(c1)NC(=O)CS2)C1CCS(=O)(=O)C1` (stereo not shown) stands 31.3%; under `COc1ccc(-c2noc(N3CCCC(C(=O)Nc4ccccc4F)C3)n2)cc1` (stereo not shown), 15.5%.
On to `O=C(COc1ccccc1)NC1CCCc2ccccc21` (stereo not shown), for which the “hERG current change (%, negative = inhibition) at 10uM” value was -19.3%.
Regarding `CCOC(=O)N1CCN(C(=O)Nc2cccc(Cl)c2)CC1`, the “hERG current change (%, negative = inhibition) at 10uM” value is 2.81%.
Under `COc1ccc(CNCCC(c2ccc(OC)cc2)c2ccccc2OC)cc1` (stereo not shown) stands -74.2%.
Under `CCCNC(=O)c1onc(CSc2ccc(F)cc2)c1C(=O)NCCC` stands 5.35%; under `CC(C)(O)C#Cc1ccc(CN2CCN(Cc3ccccc3)C(CCO)C2)cc1` (stereo not shown), 12%; under `COc1cc(CNCCc2ccc(S(N)(=O)=O)cc2)ccc1OCc1ccc(Cl)cc1.Cl`, -31.8%.
With `CCOC(=O)c1cccc(NC(=O)c2cc(C)nn2-c2ccccc2)c1`, the “hERG current change (%, negative = inhibition) at 10uM” value is given as -50.5%.
Then `CCc1ccccc1NC(=S)N(CCN1CCCCC1)Cc1ccco1`, with -46.7%.
As for `CC(Cc1ccc(Cl)cc1)N1CCC(n2nccc2NC(=O)C2CCCC2)CC1` (stereo not shown), the “hERG current change (%, negative = inhibition) at 10uM” value was -76.3%.
Then `NC(=O)NC(=O)CSc1nc2cc([N+](=O)[O-])ccc2n1-c1cccc(C(F)(F)F)c1`, with -57.7%.
Then `Cc1c(C(=O)NC(C)c2ccncc2)oc2ccccc12` (stereo not shown), with -29.7%; and `O=C(Cn1cncn1)N/N=C/c1cc([N+](=O)[O-])ccc1O`, with 1.67%; and `CC1CCN(CCCNC(=O)Cn2ncc3c([nH]c4ccccc43)c2=O)CC1`, with 9.35%.
Then `CC1CCN(C(=O)c2cc3c(=O)n4ccccc4nc3s2)CC1`, with 18.7%.
`Cc1ccc(S(=O)(=O)N2CCN(C(=O)C3CSC4(C)CCC(=O)N34)CC2)cc1C` (stereo not shown): the “hERG current change (%, negative = inhibition) at 10uM” value is given as -13.8%.
`CCc1ccc(CN2CCN(Cc3ccc(SC)cc3)CC2)cc1.O=C(O)C(=O)O`: the “hERG current change (%, negative = inhibition) at 10uM” value is given as -67.9%.
With `Cc1cc(NC(=O)C2CC(=O)N(c3ccccc3Cl)C2)no1` (stereo not shown), the “hERG current change (%, negative = inhibition) at 10uM” value is on record as 14.6%.
Under `Cc1cc(C(=O)CCl)c(C)n1-c1cccc(S(=O)(=O)N2CCOCC2)c1` stands -77.4%.
Then `CN(C)S(=O)(=O)c1ccc(Cl)c(NC(=O)CSc2nc3c(cc2C#N)C(=O)CC(C)(C)C3)c1`, with -65.3%; and `CCCOc1ccc(C2c3c(oc4ccccc4c3=O)C(=O)N2CCCN2CCOCC2)cc1` (stereo not shown), with -6.76%.
Then `COc1ccc(-c2nc(-c3ccccc3)ncc2S(C)(=O)=O)cc1`, with 13%; and `Clc1ccc(Cl)c(OCCCCN2CCNCC2)c1.O=C(O)C(=O)O`, with -17.4%; and `CC(C)n1c(O)c(N=NC(=O)CNC(=O)Cc2ccc(Cl)cc2)c2ccccc21`, with -39.1%.
In the case of `COc1ccccc1NC(=O)CSc1nnc(CNC(=O)COc2ccc(Cl)cc2)o1`, the “hERG current change (%, negative = inhibition) at 10uM” value is reported as -43.7%.
Take `CCOC(=O)Cc1nc2cc(Cl)ccc2o1`: the “hERG current change (%, negative = inhibition) at 10uM” value was 10.7%.
Then `Cc1ccc(C(=O)Nc2ccc(S(=O)(=O)Nc3ncccn3)cc2)cc1[N+](=O)[O-]`, with 13.4%; and `O=C(NC1CCCCC1)C(c1ccco1)N(Cc1cccnc1)C(=O)C1COc2ccccc2O1` (stereo not shown), with -18.8%; and `Cc1ccc(NNC(=O)C(O)(c2cccc(C(F)(F)F)c2)c2cccc(C(F)(F)F)c2)cc1`, with -7.55%.
Then `CCOc1ccc(-c2c(C)n([O-])c3c([n+]2=O)CCCC3)cc1`, with -1.2%.
Under `CCOC(=O)c1ccccc1NC(=O)COC(=O)C1CCCC1` stands -2.49%; under `CCOC(=O)C1(Cc2cccc(OC)c2)CCN(Cc2cccc(OCC)c2O)CC1`, -56.8%.
On to `COc1ccc2c(CC(=O)OCC(=O)c3ccc(F)cc3)coc2c1`, for which the “hERG current change (%, negative = inhibition) at 10uM” value is 6.5%.
As for `COc1ccccc1-n1c(O)c(C=NCc2ccccn2)c2ccccc2c1=O`, the “hERG current change (%, negative = inhibition) at 10uM” value was found to be -8.58%.
Then `CC1CN(C(=O)c2ccc(NS(=O)(=O)c3ccc(F)cc3)cc2)CC(C)O1` (stereo not shown), with 3.67%; and `CN(C)c1ccc(C2Nc3ccccc3C(=O)N2NS(C)(=O)=O)cc1` (stereo not shown), with 14.2%; and `CN(CCn1ccnc1)Cc1cn(Cc2ccccc2)nc1-c1ccc2c(c1)OCO2`, with -23.2%.
With `COCCNC(=O)c1ccc(N2CC3CC(C2)c2cccc(=O)n2C3)c([N+](=O)[O-])c1` (stereo not shown), the “hERG current change (%, negative = inhibition) at 10uM” value is reported as 21.4%.
In the case of `O=C(c1cn[nH]c1)c1cc(F)ccc1O`, the “hERG current change (%, negative = inhibition) at 10uM” value was found to be -2.62%.
Under `Cl.O=C1CSC(c2cn(-c3ccccc3)nc2-c2ccc3c(c2)OCCO3)N1CCN1CCOCC1` (stereo not shown) stands -21.2%; under `CCOCCCn1c(=N)c(C(=O)NCCN2CCOCC2)cc2c(=O)n3cccc(C)c3nc21`, -53.6%; under `O=C(Cc1ccccc1)NN1C(=O)C2C3C=CC(C3)C2C1=O` (stereo not shown), 12.4%.
